The text below walks through data of PubChem BioAssay (EPA / NIEHS).

The structures appear in SMILES notation. Values joined by “and” are separate entries in the source; they are usually repeats but may differ in a detail not shown here. Identical values can stand only once. A structure can be active in one record and inactive in another. Active and inactive are the calls of the source. Rule for the calls: active = hit-call score of the fitted dose curve at least 0.9, where 1 is the maximum; inactive = score below 0.9.

The target of the assay is Myc proto-oncogene protein (Homo sapiens) (UniProt P01106). The assay can be described thus: ATG_Myc_CIS: Attagene CIS-FACTORIAL HepG2 Assay for human Myelocytomatosis (Myc) Proto-Oncogene Transcription Factor (AID 2282990). Conditions: HepG2, Attagene cis-reporter transcription factor activity; actives raise or lower the signal. How it is done: ATG_CIS is a cell-based, multiplexed-readout assay that uses HepG2, a human liver cell line, with measurements taken at 24 hours after chemical dosing in a 24-well plate.ATG_Myc_CIS is one of 52 assay component(s) measured or calculated from the ATG_CIS assay. It is designed to make measurements of mRNA induction, a form of inducible reporter, as detected with fluorescence intensity signals by Reverse transcription polymerase chain reaction (RT-PCR) and Capillary electrophoresis technology.Data from the assay component ATG_Myc_CIS was analyzed into 1 assay endpoint. This assay endpoint, ATG_Myc_CIS, was analyzed with bidirectional fitting relative to DMSO as the negative control and baseline of activity. Using a type of inducible reporter, measures of mRNA for gain or loss-of-signal activity can be used to understand the reporter gene at the transcription factor-level as they relate to the gene MYC. Furthermore, this assay endpoint can be referred to as a primary readout, because this assay has produced multiple assay endpoints where this one serves a reporter gene function. To generalize the intended target to other relatable targets, this assay endpoint is annotated to the dna binding intended target family, where the subfamily is basic helix-loop-helix leucine zipper.
Sequence of Myc proto-oncogene protein (Homo sapiens) (P01106 whole entry, looked up): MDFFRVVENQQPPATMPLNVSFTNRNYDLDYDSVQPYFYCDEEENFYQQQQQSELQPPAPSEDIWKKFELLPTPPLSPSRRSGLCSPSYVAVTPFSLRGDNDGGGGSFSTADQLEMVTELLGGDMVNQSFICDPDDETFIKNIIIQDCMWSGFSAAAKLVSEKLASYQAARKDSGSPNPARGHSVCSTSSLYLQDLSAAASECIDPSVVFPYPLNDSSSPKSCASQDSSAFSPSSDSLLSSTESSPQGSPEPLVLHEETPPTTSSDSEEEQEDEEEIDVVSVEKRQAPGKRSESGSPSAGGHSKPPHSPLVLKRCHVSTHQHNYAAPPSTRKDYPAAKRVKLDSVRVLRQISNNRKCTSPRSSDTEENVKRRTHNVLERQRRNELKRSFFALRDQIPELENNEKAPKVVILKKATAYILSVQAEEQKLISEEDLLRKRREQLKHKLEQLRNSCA
Human liver HepG2 cells are transiently transfected with multiple reporter transcription units (MRTUs) in 6-well plates using FuGene 6 reagent (Roche; 3 ml FuGene/1 mg DNA). The MRTU constructs are regulated by a cis-regulating element (promoter). […] A major difference between the CIS and TRANS system is that in CIS activities of endogenous TFs are measured, whereas the TRANS assay evaluates changes in activities of exogenous, chimeric NR-Gal4 proteins. […] At the end of 24 hour incubation, total RNA was isolated using TriZol reagent (Invitrogen). The isolated RNA is then reverse-transcribed using oligo(dT) primer and Mo-MLV reverse transcriptase (Invitrogen) with DNAse I (Ambion) treatment for 30 min. The one-tenth of the produced cDNA was amplified by PCR using Taq DNA polymerase (Invitrogen) and two reporter sequence-specific primers. The PCR products were fluorescently labeled by primer extension with 6-arboxyfluorescein (6-FAM) 5'-labeled reporter sequence-specific primer (2 min at 95 C, 20 s at 68 C and 10 min at 72 C) and these products were digested with 5U of HpaI (New England Biolabs) for 2h at 37 C. The fragments were purified using Qiaquick PCR columns (Qiagen), analyzed on an ABI 3130xL genetic analyzer (Applied Biosystems) with peak positions identified by using a set of X-rhodamine (ROX)-labeled MapMarker1000 molecular weight standards (BioVentures). The raw capillary electrophoresis data was processed using Attagraph software (Attagene).
A word on the AC50: it is the midpoint of the concentration-response curve, whichever way the signal moves. With `CS(=O)(=O)c1ccc([C@@H](CC2CCCC2)C(=O)Nc2cnccn2)cc1Cl`, the AC50 is 165 µM (active). `Cc1cccc2c1ccc1ccccc12`: the compound was classed as inactive.

For the compound `O=C1OC2(c3ccccc31)c1cc(I)c(O)c(I)c1Oc1c2cc(I)c(O)c1I`, the outcome was inactive. Turning to `NCCN`, the compound was classed as inactive.

Regarding `CC(=O)CC(C)C`, the result was inactive. In the case of `O=C1OC(=O)C(F)(F)C1(F)F`, the compound was called inactive. In the case of `Cc1cc(C(C)(C)C)c(O)c(C(C)(C)C)c1`, the AC50 is 51 µM (active) and 92.8 µM (active). For `CCCCCCCCC(C)=O`, the compound was classed as inactive. `CC[N+](CC)(CC)Cc1ccccc1`: the call was inactive. Same read-out and setting: with `CC(C)(O)C(=O)c1ccccc1` the entry was “inactive”; with `C=CC(=O)OCCC(F)(F)C(F)(F)C(F)(F)C(F)(F)C(F)(F)C(F)(F)F`, “inactive”; with `CCCCC=O`, “inactive”. With `CCCCCc1ccc(O)cc1`, the result was inactive.

For `COc1cccc(O)c1`, the compound was classed as inactive. In the case of `CCc1ccccc1O`, the call was inactive. Regarding `O=c1cc(-c2ccccc2)oc2ccc3ccccc3c12`, the outcome was inactive. Regarding `Cc1ccccc1C(OCCN(C)C)c1ccccc1` (stereo not given), the outcome was inactive. `CNNCc1ccc(C(=O)NC(C)C)cc1`: the result was inactive. On the same count and under the same terms, as for `CC1=NN(c2ccccc2)C(=O)C1`, the entry is “inactive”; as for `O=C1c2ccc(O)c(O)c2C(=O)c2c(O)ccc(O)c21`, “inactive”. As for `CCN(CCC#N)c1ccccc1`, the outcome was inactive.

`O=C1NS(=O)(=O)c2ccccc21`: the compound was classed as inactive. For the compound `CCCCCCCCCCCCCCCCCC[N+](C)(C)Cc1ccccc1`, the call was inactive. On to `O=C(NCc1ncc(C(F)(F)F)cc1Cl)c1c(Cl)cccc1Cl`, for which the result was inactive. Take `COc1ccc(C#N)cc1`: the outcome was inactive.

On to `O=P(O)(O)CCC(F)(F)C(F)(F)C(F)(F)C(F)(F)C(F)(F)C(F)(F)C(F)(F)C(F)(F)F`, for which the outcome was inactive. `CCOC(=O)c1nc(C(Cl)(Cl)Cl)n(-c2ccc(Cl)cc2Cl)n1`: the AC50 is 24.5 µM (active). In the case of `Clc1ccc(Nc2nnc(Cc3ccncc3)c3ccccc23)cc1`, the compound was classed as inactive.

Turning to `OCC(F)(F)C(F)(F)C(F)(F)C(F)(F)C(F)(F)C(F)(F)C(F)(F)C(F)(F)C(F)(F)C(F)(F)C(F)(F)F`, the result was inactive. Regarding `CCOC(C)=O`, the call was inactive.

For `CCC(=O)C=Cc1ccc(OC)cc1`, the result was inactive. With `C=CC(F)(F)C(F)(F)C(F)(F)C(F)(F)F`, the call was inactive. For the compound `CCCCCC(C)OC(=O)COc1ccc(Cl)c2cccnc12` (stereo not given), the call was inactive. On the same count and under the same terms, with `CC1=CC(=O)c2ccccc2C1=O` the entry was “inactive”. The same measure, in the same setting: with `CN(C)c1ccc(C(=C2C=CC(=[N+](C)C)C=C2)c2ccccc2)cc1` the entry was “inactive”. Consider `NC(=NCCCCCCN=C(N)/N=C(\N)Nc1ccc(Cl)cc1)/N=C(\N)Nc1ccc(Cl)cc1`, for which the compound was classed as inactive; the AC50 is 90.5 µM (active) and 24.6 µM (active). Regarding `O=C(O)C(F)(F)OC(F)(F)C(F)(F)OC(F)(F)C(F)(F)OC(F)(F)C(F)(F)C(F)(F)C(F)(F)F`, the AC50 is 11.9 µM (active) and the compound was called inactive.

Regarding `Oc1ccc(Cc2ccccc2O)cc1`, the compound was classed as inactive.
